About 14,000 (4.5%) of roughly 310,000 compounds showed an effect of 50% or more. Effects have a minus sign here. Only a selection was taken, and strong results are over-represented in it overall.
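Note: peak tail current of the secondary pulse compared with the same well before compound.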

This test deals with human ether-à-go-go-related gene (hERG) potassium channel (human, UniProt Q12809). Kind of test: primary screen, population patch clamp on CHO cells stably expressing hERG; higher = less effect of the substance.
Chain of human ether-à-go-go-related gene (hERG) potassium channel (Q12809 whole entry, looked up): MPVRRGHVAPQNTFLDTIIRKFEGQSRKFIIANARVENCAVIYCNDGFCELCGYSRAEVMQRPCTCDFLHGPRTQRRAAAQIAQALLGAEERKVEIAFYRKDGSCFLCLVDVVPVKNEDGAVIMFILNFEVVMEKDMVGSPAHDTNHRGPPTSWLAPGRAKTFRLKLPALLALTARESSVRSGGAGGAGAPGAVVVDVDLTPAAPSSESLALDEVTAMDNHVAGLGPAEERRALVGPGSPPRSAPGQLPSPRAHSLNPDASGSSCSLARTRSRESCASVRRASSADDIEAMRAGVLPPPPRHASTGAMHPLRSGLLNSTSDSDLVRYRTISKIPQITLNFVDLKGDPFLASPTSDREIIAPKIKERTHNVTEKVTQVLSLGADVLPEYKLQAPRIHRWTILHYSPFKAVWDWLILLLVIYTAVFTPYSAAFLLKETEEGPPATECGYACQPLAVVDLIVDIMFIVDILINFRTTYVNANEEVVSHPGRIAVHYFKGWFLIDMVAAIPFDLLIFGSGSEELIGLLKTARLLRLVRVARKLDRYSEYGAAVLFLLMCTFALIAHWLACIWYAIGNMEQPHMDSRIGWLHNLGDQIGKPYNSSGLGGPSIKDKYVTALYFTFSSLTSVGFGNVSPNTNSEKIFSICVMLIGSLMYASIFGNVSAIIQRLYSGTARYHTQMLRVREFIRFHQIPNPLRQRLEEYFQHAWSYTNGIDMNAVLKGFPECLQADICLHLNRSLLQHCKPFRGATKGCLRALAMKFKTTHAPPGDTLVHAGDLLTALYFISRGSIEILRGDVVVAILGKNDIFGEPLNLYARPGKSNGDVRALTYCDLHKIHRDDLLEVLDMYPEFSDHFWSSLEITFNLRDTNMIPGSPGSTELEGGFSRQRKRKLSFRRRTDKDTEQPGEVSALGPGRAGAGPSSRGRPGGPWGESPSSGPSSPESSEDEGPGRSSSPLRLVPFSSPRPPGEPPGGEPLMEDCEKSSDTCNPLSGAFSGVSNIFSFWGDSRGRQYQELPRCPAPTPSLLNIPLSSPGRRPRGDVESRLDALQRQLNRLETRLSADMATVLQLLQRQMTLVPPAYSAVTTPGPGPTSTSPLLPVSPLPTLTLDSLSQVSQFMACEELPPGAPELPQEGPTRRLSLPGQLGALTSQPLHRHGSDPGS
`Cc1sc2ncn(CC(=O)NCCCC(=O)N3CCN(c4ncccn4)CC3)c(=O)c2c1C`: the “hERG current change (%, negative = inhibition) at 10uM” value was found to be 7.64%.
The same measure for `CCOc1ccc(OCC)c(NC(=O)C2CCCN2S(=O)(=O)c2cccc3cccnc23)c1` (centres unmarked): -4.43%.
The same measure for `COc1ccc2[nH]cc(CCNC(=O)c3ccco3)c2c1`: 12.3%; for `CC1=CN2C(=N)/C(=C/c3ccc(Sc4ccc(C)cc4)o3)C(=O)N=C2S1`: 10.1%.
The same measure for `CCOC(=O)N1CCC(n2c(SCC(=O)NCCC3=CCCCC3)nc3ccccc3c2=O)CC1`: -59.3%; for `COc1cc(CN2CCN(C(=O)CC(C)C)CC2)c([N+](=O)[O-])cc1OC`: 8.77%; for `Cc1cc(C)n(-c2nc(SCC(=O)O)c3c4c(sc3n2)COC(C)(C)C4)n1`: 2.48%.
With `CC(C)C[C@@H](CN=[N+]=[N-])N1CCN(CC(C)C)CCC1=O`, the “hERG current change (%, negative = inhibition) at 10uM” value stood at -3.55%.
Turning to `COc1ccc(C2C(C(=O)Nc3cccnc3)=C(C)Nc3nc(-c4cccs4)nn32)cc1` (centres unmarked), the “hERG current change (%, negative = inhibition) at 10uM” value was -39.6%.
The figure for `C=CCc1cc(C)ccc1OCCOCCN1CCN(C)CC1.O=C(O)C(=O)O` is -10.7%; for `O=C(CN(C(=O)c1csnn1)c1ccc(F)cc1)NCCc1ccccc1` it is 7.95%; for `O=C(CC12CC3CC(CC(C3)C1)C2)NC(=S)N1CCCCC1` it is 26.6%.
With `O=C(c1ccco1)N1CCN(C(=O)c2oc(=O)c3ccccc3c2-c2ccccc2)CC1`, the “hERG current change (%, negative = inhibition) at 10uM” value is -50.7%.
In the case of `O=C(c1ccc(F)cc1)N1CCC(C(=O)N2CCN(S(=O)(=O)c3ccccc3Br)CC2)CC1`, the “hERG current change (%, negative = inhibition) at 10uM” value was determined as -32.6%.
The same measure for `CCOC(CNC(=O)c1cccn2c(=O)c3c(C)c(C)sc3nc12)OCC`: -12.5%; for `Cc1noc2ncnc(N3CCN(c4cccc(Cl)c4)CC3)c12`: -52%.
Turning to `Cc1ccc2nc(NC(=O)C3CCN(S(=O)(=O)c4cnc[nH]4)CC3)sc2c1`, the “hERG current change (%, negative = inhibition) at 10uM” value was 6.57%.
For `O=C(CSc1ncnc2ccccc12)Nc1cc(S(=O)(=O)N2CCCCC2)ccc1Cl`, the “hERG current change (%, negative = inhibition) at 10uM” value was found to be 14.4%.
The figure for `CCN1CCN(S(=O)(=O)c2ccc(Cl)c(C(=O)N(C)C(c3ccccc3)c3ccccc3)c2)CC1` is -50.5%.
For `Cc1cc(C)nc(-n2nc(C)cc2NC(=O)CN2CCC(C)CC2)n1`, the “hERG current change (%, negative = inhibition) at 10uM” value is -65.6%.
Regarding `COc1cccc(NC(=S)N2CCC(NC(=O)c3ccco3)CC2)c1`, the “hERG current change (%, negative = inhibition) at 10uM” value amounted to -11%.
With `COc1cccc(CC2(CO)CCCN(Cc3ccc(OC(F)F)cc3)C2)c1` (centres unmarked), the “hERG current change (%, negative = inhibition) at 10uM” value is on record as -68.6%.
Take `COc1ccc(Nc2ccc(C(N)=O)cc2[N+](=O)[O-])cc1`: the “hERG current change (%, negative = inhibition) at 10uM” value is 7.18%.
The same measure for `CCOc1ccc(N=Cc2c(O)n(-c3ccc(C)c(C)c3)c(=O)[nH]c2=O)cc1`: -1.8%; for `O=C(N/N=C\c1cn[nH]c1-c1ccccc1)c1ccc([N+](=O)[O-])cc1`: -64.9%.
In the case of `Cc1ccc(S(=O)(=O)CCNC(=O)Cc2ccccc2)cc1`, the “hERG current change (%, negative = inhibition) at 10uM” value is recorded as 26.9%.
Consider `O=C(Nc1nnc(-c2ccc(F)cc2)o1)c1ccc(S(=O)(=O)N2CCOCC2)cc1`, for which the “hERG current change (%, negative = inhibition) at 10uM” value is given as -6.82%.
`Cc1ccc(NC(=O)[C@H](Cc2ccccc2)NC(=O)[C@@H]2Cc3ccccc3CN2)c(C)c1`: the “hERG current change (%, negative = inhibition) at 10uM” value is -5.23%.
The same measure for `O=C(CC(NS(=O)(=O)c1ccc(Cl)cc1)c1ccco1)NC1CCCC1` (centres unmarked): -8%; for `CCOCCCNC(=O)c1cc(Nc2ccc(OC)cc2OC)nc2ccccc12`: -7.58%.
The figure for `CCOP(=O)(c1ccccc1)C1(O)CCCCC1` (centres unmarked) is -1.86%; for `COc1ccc(C(=O)NCCN2C(=O)S/C(=C\c3cccnc3)C2=O)c(OC)c1OC` it is -9.86%; for `O=C(C1CCCN(S(=O)(=O)c2ccc(Br)cc2)C1)N1CCN(Cc2ccccc2)CC1` (centres unmarked) it is -55.1%.
With `O=c1[nH]n2c(=O)c3c([nH]c2c1N=Nc1cccc(Cl)c1)CCCC3`, the “hERG current change (%, negative = inhibition) at 10uM” value is reported as 3.75%.
The figure for `O=C(NCc1ccccc1)c1onc(CSc2ccc(F)cc2)c1C(=O)NCCCN1CCOCC1` is -73.9%; for `Cc1ccc(OCCCN(C)C)c(Br)c1` it is -20.6%.
For the molecule `O=C(c1cc(COc2ccc(F)cc2Cl)on1)N1CCCC(c2ccccc2)C1` (centres unmarked), the “hERG current change (%, negative = inhibition) at 10uM” value is given as -5.56%.
The same measure for `O=C(C1CCCCC1)N1CCC(O)(c2ccc(Cl)cc2)CC1`: -10.7%; for `O=C(CCC(=O)Nc1ccccc1)N/N=C/c1ccc2c(c1)OCO2`: 28.7%; for `CCOCCCNC(=S)Nc1ccc2nc(N3CCCC3)cc(C)c2c1`: -73.3%.
For `CCOc1ccc(Nc2cc(C)nc3ccc(C)cc23)cc1`, the “hERG current change (%, negative = inhibition) at 10uM” value was -69.6%.
The same measure for `O=C1Nc2ccccc2Oc2cc([N+](=O)[O-])cc(Oc3ccccc3)c21`: -24.5%; for `Cc1cccc(C(=O)N2CCCC(CCC(=O)N3CCN(c4ccccn4)CC3)C2)c1` (centres unmarked): -74.5%; for `CCN1C(=O)c2cccc3c(S(=O)(=O)N4CCCC4C(=O)O)ccc1c23` (centres unmarked): 13%.
Take `Cc1ccc(S(=O)(=O)NCCC(=O)OCC(=O)N(C)c2ccccc2)cc1`: the “hERG current change (%, negative = inhibition) at 10uM” value is recorded as 4.35%.
The same measure for `S=C(NCCN(C1CCCCC1)C1CCCC1)Nc1cccc(Cl)c1`: -71.3%; for `COCCN(C(=O)CSc1nc2ccc(Cl)cc2[nH]1)c1c(N)n(Cc2ccccc2)c(=O)[nH]c1=O`: -7.02%; for `O=C1c2ccccc2C(=O)N1c1ncn[nH]1`: 11.3%.
The same measure for `Cc1c(O)c(S(=O)(=O)c2ccccc2)c(=O)n(-c2ccccc2)c1-c1ccccc1`: 3.84%.
The same measure for `CCCS(=O)(=O)N1CCCC(C(=O)N2CCC3(CC2)OCCO3)C1` (centres unmarked): 15.7%; for `O=C(NN1CC(C(=O)OCc2ccc(Br)cc2)CC1=O)c1ccccc1` (centres unmarked): -21.2%.
For `CCC(=O)Nc1sc2c(c1C(N)=O)CCN(Cc1ccccc1)C2.Cl`, the “hERG current change (%, negative = inhibition) at 10uM” value is recorded as -53.3%.
The same measure for `O=C(N/N=C/c1ccc(OC(=O)c2cccc(Br)c2)cc1)c1cccnc1`: 11.4%; for `COc1ccc(CN(CCC(c2ccccc2)c2ccc(OC(C)C)cc2)C(=O)CCl)cc1OC` (centres unmarked): -1.82%; for `CC(C)(C)n1nnnc1C(c1ccc2ncccc2c1)N1CCC(O)CC1` (centres unmarked): 12.4%.
The same measure for `CCCCn1c(=O)[nH]c(=O)c2c1nc(-c1ccc(C(F)(F)F)cc1)n2C`: 3.8%; for `COc1ccc(Nc2nc(N3CCCC3)nc3ccccc23)c(OC)c1`: -44.6%; for `COc1ccc(Cl)c(N2CCN(CCCNC(=O)Nc3ccc(C)cc3)CC2)c1`: -72.4%.
The figure for `CN(C)CCCN(C(=O)c1ccc(S(=O)(=O)N2CCc3ccccc3C2)cc1)c1nc2ccc(F)cc2s1.Cl` is 1.76%; for `COc1ccc(OC)c(Nc2ncnc3ccccc23)c1.Cl` it is -18.6%; for `Cc1cc(C)c(S(=O)(=O)N2CCN(c3ccccc3)CC2)c(C)c1` it is 16.5%.
With `Cc1ccc(S(=O)(=O)N2CCN(S(=O)(=O)N3CCOCC3)CC2)cc1`, the “hERG current change (%, negative = inhibition) at 10uM” value is on record as 13.4%.
`COc1cc(NC2=Nc3cccc4cccc2c34)cc(OC)c1OC`: the “hERG current change (%, negative = inhibition) at 10uM” value is recorded as 1.72%.
`CC1CCN(CCCNC(=O)c2ccc(CSCc3cccc(Cl)c3)o2)CC1`: the “hERG current change (%, negative = inhibition) at 10uM” value is -74.8%.
Turning to `OCCN1CCN(c2nc(-c3ccccc3)c3cc(Br)ccc3n2)CC1`, the “hERG current change (%, negative = inhibition) at 10uM” value worked out at -47.7%.
On to `CCCCCc1cc(=O)oc2c(C(CCN(CC)CC)c3ccc(OC)cc3)c(OC)cc(OC)c12` (centres unmarked), for which the “hERG current change (%, negative = inhibition) at 10uM” value is listed as -55.2%.
The figure for `COc1ccc(OC)c(S(=O)(=O)N/N=C(/C)c2c[nH]c3ccccc23)c1` is 14.1%; for `CC(C)(C)OC(=O)N1CCC(CNC(=O)c2cccs2)CC1` it is 10.9%.
The figure for `C/C(=N\NC(=O)COc1ccccc1[N+](=O)[O-])c1cccs1` is 10.3%; for `Nc1nc(CN2CCC(Cc3ccccc3)CC2)nc(Nc2ccccc2)n1` it is -82%; for `CN1CCN(C(=O)/C=C/c2ccccc2)CC1` it is 4.5%.
The same measure for `CCc1ccc(C(=O)NC(=S)NCc2cccnc2)cc1`: -40.7%; for `COc1ccc(Cl)cc1NC(=O)CSc1nnc(-c2ccncc2)n1CC1CCCO1` (centres unmarked): -28.2%; for `COC(=O)C(C)n1cnc2c(nnn2-c2cccc(Cl)c2)c1=O` (centres unmarked): -13.4%.
On to `COc1cccc(CN(C)C(=O)c2cccc(OC3CCN(C4CCCC4)CC3)c2)c1`, for which the “hERG current change (%, negative = inhibition) at 10uM” value is given as -55.1%.
Regarding `Cc1ccc(CN2CCN(Cc3cnc(C)s3)CC2CCO)cc1` (centres unmarked), the “hERG current change (%, negative = inhibition) at 10uM” value stood at -19.4%.
The figure for `Cc1ccccc1NC(=O)/C(=C\c1cccs1)NC(=O)c1ccco1` is -7.17%; for `Cc1cccc(C)c1NC(=O)CCc1nnc2ccc(N3CCCC3)nn12` it is 10.3%.
Regarding `Cc1cc(C)c(S(=O)(=O)N2CCN(C(=O)c3ccc(-n4cncn4)c([N+](=O)[O-])c3)CC2)c(C)c1`, the “hERG current change (%, negative = inhibition) at 10uM” value is reported as -62.5%.
The same measure for `CCCCCCCCNC(=O)c1cccnc1SCC(=O)Nc1ccccc1OC`: 2.4%; for `COc1nccc(C(F)(F)F)c1C(=O)NC(=O)Nc1ccccc1`: -8.51%.
As for `CCN(C(=O)COC(=O)CSc1ccc(F)cc1)c1c(N)n(Cc2ccccc2)c(=O)[nH]c1=O`, the “hERG current change (%, negative = inhibition) at 10uM” value was found to be 10.9%.
The same measure for `Cc1cc(S(=O)(=O)N2CCCC2)ccc1OCC(=O)NCc1ccccn1`: 4.98%.
Regarding `CCCOc1ccc(C(=O)Nc2cccnc2)cc1`, the “hERG current change (%, negative = inhibition) at 10uM” value was determined as 3.01%.
As for `Cc1ccnc(NC(=O)c2ccc(Cl)c(NC(=O)C(C)Oc3ccccc3)c2)c1` (centres unmarked), the “hERG current change (%, negative = inhibition) at 10uM” value was 1.41%.
The figure for `Cc1ccc(S(=O)(=O)CCC(=O)Nc2ccc(Br)cc2)cc1` is -7.37%.
The figure for `Cl.O=C(c1cccc(S(=O)(=O)N2CCCC2)c1)N1CCN(Cc2ccccc2)CC1` is -14.2%; for `O=C(CCCN1C(=O)/C(=C/c2cccs2)SC1=S)NNC(=O)c1ccccc1O` it is 4.76%; for `COc1ccc(CN(CC(=O)NCc2ccccc2)C(=O)CCC(=O)Nc2ccccn2)cc1` it is -21.1%.
